# G9a block = inhibitors of human histone lysine methyltransferase G9a. hit rate 8.8% among 350,000. Q96KQ7. AID 504332. G9a H3K9 monomethylation, AlphaScreen, 2 h. Potency, µM (top dose mostly 102 µM), without a hit: top-dose activity, negative = inhibition, usual class: inhibitors; further: on the % scale 0 is the no-effect control and ±100 the full control effect; nearly all actives have a fitted effect of over 75% in size
# Target sequence (Q96KQ7 913-1193 limits assumed): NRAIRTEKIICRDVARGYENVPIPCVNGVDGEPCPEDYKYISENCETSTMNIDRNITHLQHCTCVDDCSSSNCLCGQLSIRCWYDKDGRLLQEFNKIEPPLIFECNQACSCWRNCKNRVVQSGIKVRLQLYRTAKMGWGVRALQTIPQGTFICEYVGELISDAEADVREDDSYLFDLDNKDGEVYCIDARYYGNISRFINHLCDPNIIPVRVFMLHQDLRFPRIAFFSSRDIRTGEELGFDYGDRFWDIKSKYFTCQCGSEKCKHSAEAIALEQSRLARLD
#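 AlphaScreen detection with an anti-monomethyl H3K9 antibody quantified product after a 2 h room-temperature reaction containing 500 nM biotinylated H3K9 peptide, 20 µM SAM and 20 nM enzyme, which had been preincubated 15 min with compound.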
# ALOX12 inh = inhibitors of human 12S-lipoxygenase ALOX12; P18054; purified 12hLO, xylenol orange hydroperoxide absorbance; Potency, µM (series often up to 108 µM), without a hit: at the top dose activity change, negative = inhibition, actives largely listed as inhibitors; hit rate 1.1% among 580,000; AID 1671190; further: on the % scale 0 is the no-effect control and ±100 the full control effect
#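 Hydroperoxide product was detected by ferrous iron/xylenol orange as the 573 to 405 nm absorbance ratio. Arachidonic acid at 40 uM (final) was turned over for 30 min at room temperature by 150 nM human 12hLO, pH 7.0 Hepes buffer, after 15 min compound preincubation.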
# HP1b binding inh = HP1-beta chromodomain-methylated histone interaction inhibition. AlphaScreen HP1-beta / biotin-H3K9me3 peptide binding. Potency, µM (titrated, usually from 114 µM), without a hit: at the top dose activity change, negative = inhibition, usual class: inhibitors. hit rate 0.56% among 390,000; further: nearly all actives have a fitted effect of over 70% in size
# Target sequence (P83916 whole entry, looked up): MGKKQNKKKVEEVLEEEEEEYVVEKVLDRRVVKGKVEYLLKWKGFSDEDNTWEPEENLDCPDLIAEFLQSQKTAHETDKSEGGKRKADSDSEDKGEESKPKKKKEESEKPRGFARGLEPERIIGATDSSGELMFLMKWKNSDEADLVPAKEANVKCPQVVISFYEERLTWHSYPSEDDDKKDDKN
#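 Compound inhibition of the preformed complex between 50 nM HP1-beta and 50 nM biotinylated H3K9me3 peptide was read by AlphaScreen. Buffer was PBS pH 7.4 with 0.01% Tween-20. Incubations ran 30 min at room temperature, with 10 ug/mL donor/acceptor beads.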
# JMJD2A Tudor = inhibitors of human JMJD2A Tudor domain. O75164. AlphaScreen JMJD2A-Tudor / H3K4me3 peptide binding. Potency, µM (doses to about 114 µM), inactives show at the highest dose activity change, negative = inhibition, most hits filed as inhibitors. hit rate 4.4% among 390,000; further: on the % scale 0 is the no-effect control and ±100 the full control effect; nearly all actives have a fitted effect of over 50% in size
# Sfp PPTase inh = inhibitors of Bacillus subtilis Sfp phosphopantetheinyl transferase. Q9F4F7. Biochemical Sfp PPTase activity, qHTS. Potency, µM, for the others: largest response in the series, negative = inhibition, most hits filed as inhibitors. hit rate 3.5% among 310,000. AID 1490;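 further: the enzyme is Sfp with the accession as filed and its product quenches rhodamine fluorescence; 0% = enzyme reaction without inhibitor and -100% = no enzyme wells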
#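 Fluorescence-quenching assay with 15 nM Sfp, 5 uM rhodamine-CoA and 12.5 uM BHQ-2-labelled ybbR peptide in pH 7.6 Hepes/MgCl2 buffer. Enzyme was pre-incubated with compound for 15 min at room temperature. Rate was taken from the 30-min fluorescence change (525/598 nm).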
# BAZ2B block = inhibitors of human BAZ2B bromodomain. Potency, µM (top dose mostly 114 µM), for the others: top-dose activity change, negative = inhibition, usual class: inhibitors. Q9UIF8. hit rate 4.4% among 360,000. AlphaScreen BAZ2B-H3K14Ac peptide displacement; further: on the % scale 0 is the no-effect control and ±100 the full control effect; nearly all actives have a fitted effect of over 60% in size
#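 Complex of BAZ2B and biotin-H3K14Ac (50 nM apiece) forms over 30 min at RT, then faces library compounds up to 110 uM for another 30 min; AlphaScreen beads added, 20 min dark incubation, luminescence read.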
# Active calls of the source: *; ? = inconclusive; · = no result shown; [ ] = dose if it differs, or a comment. Hits are enriched below; roughly 8.7% of the tested compounds scored in any of these assays. The call rests on the fitted dose curve; in most records, active means well fitted curve in the direction sought with a large enough effect; inconclusive means small, poorly fitted or top-dose-only effect, or another doubt; inactive means no such curve, though single readings can be large; an effect the other way counts as inactive or inconclusive. Potency means the concentration at half of the fitted maximal effect.
SMILES,G9a block,ALOX12 inh,HP1b binding inh,JMJD2A Tudor,Sfp PPTase inh,BAZ2B block
CC(C)(C)c1ccc(-c2cn(C[C@H]3CC4CCN3C[C@@H]4C(=O)NCc3ccccc3)nn2)cc1 (stereo not given in full),·,-8.6%,·,·,·,·
O=C1N=C(N2CCCCC2)SC1=C1CCCCC1,25.1µM*,26.6%,36.0%,2.9%,-3.5%,-3.6%
O=C1NC(=S)N(Cc2ccco2)C(=O)/C1=C\c1cccs1,3.16µM*,·,·,·,20µM*,·
c1ccc(C(c2ccccc2)c2cccnc2)cc1,·,13.3%,12.6%[57 µM],6.9%,·,·
COc1ccc(NC(=O)CCc2nc(C3=CCN(Cc4cccc(Cl)c4)CC3)no2)c(OC)c1,?,-12.0%,0.5%[57 µM],?,·,?
C[C@]12C=CC(=O)C=C1CCC1C2=CC[C@]2(C)[C@@H](C(=O)CN3CCN(c4cc(N5CCCC5)nc(N5CCCC5)n4)CC3)CC[C@@H]12 (stereo not given in full),39.8µM*,·,·,·,·,·
C=CCN1C(=O)/C(=C/c2cccs2)C(=O)NC1=S,8.91µM*,44.7µM*,-7.0%,79.4µM*,20µM*,?
COc1cc(C=C2C(=O)NC(=O)NC2=O)ccc1OCc1ccc([N+](=O)[O-])cc1,25.1µM*,?,21.1%,35.5µM*,31.6µM*,·
O=C([C@H]1CN2CC[C@H]1C[C@@H]2Cn1cc(CO)nn1)N1CCOCC1,·,49.6%[176 µM],·,·,·,·
COCCN1C(=O)NC(=O)/C(=C\c2ccc(F)cc2)C1=O,?,-15.3%,41.6%,0.0%,?,-13.4%
O=C(c1ccncc1)N1CC2CCC(C1)N2Cc1ccccc1,·,11.5%[6.33 µM],·,·,·,·
Nc1ccc2c(c1)Cc1cc([N+](=O)[O-])ccc1-2,50.1µM*,-1.2%,8.5%,-9.7%,13.0%,-23.3%
Cc1ccc(S(=O)(=O)NN)c(C)c1N1CCCC1=O,·,-18.4%,61.8%,-8.1%[11.4 µM],56.2µM*,1.6%
S=c1[nH]nc(-c2ccc3ccccc3n2)n1-c1ccc2c(c1)OCCO2,·,0.0%,8.4%,44.7µM*,-2.0%,?
C=CCN1C(=O)NC(=O)/C(=C/c2cc3c4c(c2)CCCN4CCC3)C1=O,?,?,20µM*,?,?,50.1µM*
COC(=O)[C@H]1[C@H](CO)[C@H]2Cn3c(ccc(Br)c3=O)[C@@H]1N2S(=O)(=O)c1cn(C)cn1,·,-13.7%,·,·,·,·
C=CCn1c(O)c(N=Nc2c(C)n(C)n(-c3ccccc3)c2=O)c(=O)[nH]c1=S,0.794µM*,?,9.8%,25.1µM*,20µM*,7.08µM*
CN1CCN(c2ccc(NC=C(C#N)C#N)cc2)CC1,·,6.1%,·,·,·,·
CC(Oc1ccccc1)C(=O)NN (stereo not given),·,41.9%,·,·,·,·
Cc1ccc(-n2nnnc2C2(N)CCCCC2)cc1,·,17.2%,·,·,·,·
COc1cccc(CNCCc2c[nH]c3ccccc23)c1,20.5%[2.33 µM],-23.0%,-24.9%,3.55µM*,-16.7%,79.4µM*
CCOc1cc(CNCCc2c[nH]c3ccccc23)cc(Cl)c1OCC,?,?,-14.9%,?,-6.9%,?
Cc1ccc(NC(=O)CN2C(=O)CN=C(c3ccccc3)c3ccccc32)cc1,-3.2%[59 µM],-15.5%,23.0%,-17.7%,·,-8.8%
CC/C(=N\Nc1ccccc1)c1c(O)n(-c2ccccc2)c(=O)[nH]c1=O,39.8µM*,?,55.0%,-12.2%,6.5%,-23.4%
COc1ccc2[nH]c(C)c(CCNCc3cccnc3)c2c1,?,?,?,7.08µM*,·,20µM*
COc1ccccc1CNC(=O)C(Cl)(Cl)Cl,·,5.9%,·,·,·,·
COc1ccc(NC(=O)NC[C@H]2C[C@@H]3CCN2C[C@@H]3c2cc(-c3ccccc3Br)nc(C)n2)cc1,·,35.5µM*,·,·,·,·
O=C(NCC1CC1)c1cn(Cc2ccccc2)c2ccccc12,·,-3.6%,·,·,·,·
Cc1noc(C)c1COc1ccc(CC(=O)N2CCCN(C)CC2)cc1,·,-33.4%,·,·,·,·
COc1ccccc1CNCC(=O)Nc1cc(S(=O)(=O)N2CCCCC2)ccc1C,·,3.8%,?,1.78µM*,·,·

# High-throughput results deposited in PubChem BioAssay by National Center for Advancing Translational Sciences (NCATS).
